High-throughput results: PubChem BioAssay, The Scripps Research Institute Molecular Screening Center
hcDAF12 agonist = activators of H. contortus DAF-12 nuclear receptor; AID 652067; HEK293 hcDAF-12 lit1-tk-luc reporter, luminescence; 0% DMSO, 100% Δ7-dafachronic acid; activation, % at 6.8 µM; 370,000 compounds, 1.4% hits;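 active = activation above the mean of all tested compounds plus 3 SD, cut at about 5.5% in these data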;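 note: 100% = response to 3 µM Δ7-dafachronic acid high control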
Wee1 stabilizer = blocks degradation of human Wee1 kinase. 220,000 compounds, 1.2% hits. reporter increase, % at 5 µM. HeLa Luc-Wee1K328M stability, luciferase luminescence; 100% = proteasome inhibitor MG132 effect. AID 1321. P30291;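 active = activation above the mean of all tested compounds plus 3 SD, set per screening run, cut at about 8.8% in these data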;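 note: cells exposed to compound for 20 h before luminescence read; 0% = DMSO alone and 100% = MG132 at 30 µM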
DAX1 inh-1 = blocks DAX1 repression of SF-1 activated StAR promoter; inhibition, % at 6.8 µM; 370,000 compounds, 1.1% hits; HEK293T StAR-luciferase reporter, SF-1/DAX-1 repression relief;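 active = inhibition above the mean over all tested compounds plus 3 SD, cut at about 3.6% in these data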;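 note: 0% = DAX-1 cells with DMSO and 100% = cells lacking DAX-1 with DMSO; higher inhibition means more luminescence from relief of DAX-1 repression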
hgDAF-12 ag = agonists of H. glycines DAF-12 nuclear receptor; 370,000 compounds, 1.8% hits; HEK293 GAL4-hgDAF12 UAS-luciferase reporter, agonist luminescence; normalized to butyrate control; activation, % at 6.8 µM;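 active = activation above a cutoff set at the mean of all screened compounds plus 3 SD, cut at about 10% in these data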;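 note: 0% = DMSO wells and 100% = sodium butyrate wells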
DAX1 inh-2 = inhibits human nuclear receptor DAX1. P51843. 340,000 compounds, 0.99% hits. HEK293 Gal4-DAX1 luciferase reporter, luminescence. inhibition, % at 6.75 µM;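 active = inhibition above the mean over all tested compounds plus 3 SD, cut at about 4.2% in these data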;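 note: 0% = DAX1-transfected cells with DMSO and 100% = empty-vector control cells with DMSO; inhibition shows as a rise in luminescence from relieved DAX1 repression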
Target sequence (P51843 207-470 limits assumed): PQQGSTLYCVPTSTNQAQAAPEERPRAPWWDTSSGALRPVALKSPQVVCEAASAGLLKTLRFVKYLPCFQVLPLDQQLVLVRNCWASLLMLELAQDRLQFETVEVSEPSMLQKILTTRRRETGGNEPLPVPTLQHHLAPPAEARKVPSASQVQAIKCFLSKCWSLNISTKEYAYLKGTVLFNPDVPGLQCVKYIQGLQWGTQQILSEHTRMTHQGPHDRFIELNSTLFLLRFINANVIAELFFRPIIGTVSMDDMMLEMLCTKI
ssDAF-12 act = activators of S. stercoralis DAF-12 nuclear receptor; HEK293 ssDAF-12/GRIP1 lit1-tk-luc reporter, luminescence; % of 3 µM dafachronic acid response; activation, % at 6.8 µM; 370,000 compounds, 1% hits; AID 652126;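 active = activation above the mean over all tested compounds plus 3 SD, cut at about 0.9% in these data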;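 note: 0% = DMSO-only wells and 100% = 3 µM delta7-dafachronic acid wells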
hgDAF12 conf = hgDAF-12 agonism, confirmation assay | shares compounds with hgDAF-12 ag | HEK293 GAL4-hgDAF12 luciferase reporter, agonist mode; percent of butyrate response | activation, % at 6.8 µM | 3,300 compounds, 80% hits | AID 743050;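 active = mean activation over triplicate wells above the hit cutoff derived from the earlier primary screen, cut at about 11% in these data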;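 note: 0% = DMSO low control and 100% = 2 mM sodium butyrate high control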
LXR ag 2 = activates human LXR-beta, counter-screen for DAF-12 agonists; shares compounds with hgDAF-12 ag; HEK293 Gal4-LXR luciferase reporter, 24 h; activation, % at 6.8 µM; 3,300 tested, under 10 active; AID 743051;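 active = mean activation of the triplicate above a set limit carried over from the primary screen, none filed active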
Target sequence (P55055 whole entry, looked up, the tested form may be a part): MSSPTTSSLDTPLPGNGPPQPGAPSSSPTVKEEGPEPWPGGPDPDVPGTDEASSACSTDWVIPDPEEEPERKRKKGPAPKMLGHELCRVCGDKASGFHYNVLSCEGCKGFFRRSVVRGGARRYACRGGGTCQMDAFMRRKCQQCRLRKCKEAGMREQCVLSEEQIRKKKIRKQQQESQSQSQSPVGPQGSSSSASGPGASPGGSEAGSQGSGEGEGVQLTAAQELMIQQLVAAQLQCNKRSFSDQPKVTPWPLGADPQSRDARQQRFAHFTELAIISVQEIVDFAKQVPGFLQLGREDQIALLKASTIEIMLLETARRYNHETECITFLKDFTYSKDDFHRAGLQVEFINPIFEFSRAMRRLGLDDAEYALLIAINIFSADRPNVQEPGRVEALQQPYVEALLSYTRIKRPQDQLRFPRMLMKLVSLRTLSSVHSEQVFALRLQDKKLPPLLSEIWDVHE
An asterisk follows results filed as active; . = no result shown. The list is not random: actives were taken first. Their share in the collection is about 4.6%.

SMILES | hcDAF12 agonist | Wee1 stabilizer | DAX1 inh-1 | hgDAF-12 ag | DAX1 inh-2 | ssDAF-12 act | hgDAF12 conf | LXR ag 2
Cc1ccc2nc(-c3ccc(NC(=O)CSc4nnc(-c5cc(-c6ccc(F)cc6)n[nH]5)n4N)cc3)sc2c1 | 1.7 | . | 3.0 | 16.2* | . | 0.8 | 14.8* | 0.6
O=C(Nc1ccccc1C(F)(F)F)OCCN1C(=O)CCC12CCC(c1ccccc1)CC2 (centres undefined) | -2.9 | . | -0.8 | -2.3 | . | -2.0 | . | .
CCCn1cc(NC(=O)c2cc(-c3ccccc3)on2)cn1 | 0.2 | -1.7 | -0.2 | 21.7* | 3.3 | -0.7 | 20.3* | 0.2
Cc1ccc2nc(-c3ccc(NC(=O)CSc4nnc(-c5cccc(Cl)c5)n4Cc4ccco4)cc3)sc2c1 | 6.3* | . | 1.5 | 20.5* | . | 0.2 | 16.5* | 0.7
C/C(=N/N=C1/NC(=O)CC(C(=O)Nc2ccccc2)S1)c1cccs1 (centres undefined) | -0.2 | 0.3 | -0.1 | 13.5* | -1.2 | -1.1 | -0.3 | -0.1
O=C(COC(=O)c1cnccn1)NC1CCCc2ccccc21 (centres undefined) | 1.0 | . | -0.6 | -0.9 | 0.1 | -1.2 | . | .
O=C(Nc1ccc(Br)cn1)c1ccc2ccccc2c1 | 4.5 | . | 1.9 | 14.4* | 1.7 | 1.6* | 19.3* | 0.8
O=C(N/N=C\c1cccc(Cl)c1)c1n[nH]c2c1CCCC2 | 2.0 | 2.8 | 3.4 | 13.8* | 1.4 | -1.4 | 11.3* | 0.7
c1ccc(-n2nc3c(ccc4cnnc43)[nH]2)cc1 | 5.7* | -2.3 | 2.0 | 18.8* | 1.3 | 0.9 | 12.3* | 0.6
O=C(CSc1nnc(-c2ccc(O)cc2)o1)Nc1ccccc1 | 3.2 | . | 2.3 | 16.1* | 0.1 | -0.2 | 13.5* | 0.7
COCc1cc(C)nc(SCc2ccccc2Cl)c1C#N | -3.5 | . | -0.2 | -4.0 | -0.5 | -1.1 | . | .
Fc1ccccc1CSc1nnc(-c2ccccc2)o1 | 2.4 | 1.6 | 2.2 | 17.8* | 2.6 | 0.1 | 14.3* | 0.6
O=C(NC(=S)Nc1ccc(F)cc1)c1ccc2c(c1)OCCO2 | 3.9 | 9.5* | 3.7* | 17.0* | 2.5 | -0.1 | 10.6* | 0.6
CCN(CC)CCSc1nc(O)c(-c2ccccc2)c(=O)n1-c1ccccc1 | -1.7 | -1.8 | 1.0 | -0.1 | -0.1 | -1.5 | . | .
CC(=O)c1ccc(NC(=O)c2cc3ccccc3o2)cc1 | 5.1 | . | 2.8 | 14.2* | 1.0 | 1.6* | 18.4* | 0.8
COc1ccc(OC)c2nc(-c3ccc4c(c3)OCO4)ccc12 | 6.4* | . | 2.3 | 15.1* | 5.7* | 0.7 | 17.6* | 0.8
CC(=O)N1CCN(c2cc(C)nc3nc(C)nn23)CC1 | -1.1 | . | 0.2 | 0.5 | . | -0.8 | . | .
CCc1ccc(OCc2ccc(C(=O)OC)o2)cc1 | 3.5 | . | 1.4 | 16.8* | 3.6 | -0.7 | 13.6* | 0.6
COc1ccc(Oc2cnn(-c3ccccc3)c(=O)c2Br)cc1 | -1.2 | 0.4 | -1.5 | 56.4* | -0.6 | -0.8 | 1.2 | 0.0
O=C(Nc1ccccc1)c1ccc2c(c1)OCCO2 | 5.8* | -0.1 | 2.0 | 13.3* | 0.7 | 0.2 | 13.1* | 0.7
COc1ccc(/C=C/C(=O)NC(=S)NNC(=O)c2cccs2)cc1 | 2.1 | 5.6 | 1.0 | 13.3* | 3.1 | -1.3 | 8.3 | 0.0
C/C(=N\NC(=O)c1ccccc1)c1cccc(Br)c1 | 2.9 | 7.2 | 1.0 | 14.4* | 1.7 | 0.3 | 7.0 | 0.3
O=C(c1ccco1)N1CCc2ccccc21 | 3.0 | 2.8 | 3.3 | 13.6* | 1.0 | -0.6 | 8.1 | 0.5
COc1cccc(C(=O)Nc2ccc3c(c2)OCO3)c1OC | 5.8* | . | 1.4 | 13.9* | 1.1 | 0.8 | 14.2* | 0.6
O=C(Nc1cccc(O)c1)c1cc(-c2cccs2)on1 | 2.8 | . | 2.6 | 14.7* | 1.0 | -0.1 | 21.1* | 0.4
SMILES | hcDAF12 agonist | Wee1 stabilizer | DAX1 inh-1 | hgDAF-12 ag | DAX1 inh-2 | ssDAF-12 act | hgDAF12 conf | LXR ag 2
COC(=O)Cc1c(O)ccn(CCc2c[nH]c3ccccc23)c1=O | 0.0 | -2.0 | -0.3 | 3.8 | 0.7 | -1.5 | . | .
COc1cccc(NC(=O)c2cnc[nH]2)c1 | 0.0 | . | 0.6 | 4.1 | 0.9 | -0.3 | . | .
COc1ccc2ccccc2c1C1NC(=O)c2ccccc2N1 (centres undefined) | -0.8 | . | -4.2 | 14.4* | -3.0 | -1.5 | -1.2 | 0.0
Cc1ccc2[nH]c(=O)c(NC(N)=S)nc2c1 | -0.7 | -0.9 | -1.2 | -0.2 | 0.0 | -0.3 | . | .
C[C@@H]1C(=O)N2N=Cc3ccccc3[C@H]2N2N=Cc3ccccc3[C@@H]12 | 1.9 | . | 0.1 | -1.5 | . | -0.5 | . | .
CC(C)c1ccc(OCc2cccc(C(=O)N/N=C/c3cccnc3)c2)cc1 | 3.6 | 1.5 | 3.9* | 21.1* | -5.7 | 0.8 | 18.3* | 0.9
Cc1ccc(C)c2nc3sc(C(=O)N4CCOCC4)c(N)c3cc12 | 3.1 | 0.6 | 0.1 | 21.1* | 0.0 | 0.1 | 11.3* | 0.5
C=CCN(C(=O)[C@@H](CCCC)[C@@H](O)c1ccc(C(C)=O)cc1)c1ccccc1 | -0.6 | . | -1.2 | 4.3 | . | -1.5 | . | .
CCc1ccc(/C=N\NC(=O)c2ccc(Br)o2)s1 | 2.8 | 1.6 | 3.3 | 15.5* | 2.2 | -0.4 | 12.6* | 0.4
CS(=O)(=O)c1ccc2nc(NC(=O)c3cccs3)sc2c1 | 6.3* | 4.1 | 4.0* | 14.8* | -2.0 | 0.6 | 16.4* | 0.8
COc1ccccc1-c1cc(-c2cc(Cl)ccc2O)n[nH]1 | 1.9 | -1.9 | -0.3 | 2.6 | 0.3 | -1.4 | . | .
Nc1ccc(-c2nc3cc([N+](=O)[O-])ccc3o2)cc1 | 5.7* | 1.8 | 2.5 | 23.6* | 5.7* | 0.7 | 19.6* | 0.9
O=C(/C=C/c1c(F)cccc1Cl)Nc1ccc(S(=O)(=O)Nc2ncccn2)cc1 | 2.1 | . | 1.5 | 1.8 | 0.3 | -0.2 | . | .
CC(C)C(=O)N=c1sc2cc(F)cc(F)c2n1C | 0.8 | 0.8 | -0.5 | -2.5 | 0.0 | -0.6 | . | .
C=C(C)CN(CC)C(=O)CCc1nnc(CCCc2ccccc2)o1 | 3.7 | 4.1 | 1.1 | 17.4* | 1.9 | -0.1 | 11.9* | 0.3
COc1cccc(NC(=S)N2CCC(C(=O)c3ccc(F)cc3)CC2)c1 | -1.0 | . | 0.0 | 2.0 | 1.0 | -0.9 | . | .
